# Source: the supplement of paper PMC9262897, “Low-cost anti-mycobacterial drug discovery using engineered E. coli” (Nature Communications, 2022)
# Where a name gives a salt, the structure may show the parent alone. ± gives the standard deviation of the averaged measurements.
# Test system: E. coli TESEC Mtb Alr
# Experiment: growth (OD600 after 10 h); higher = more growth (less inhibition)
# Conditions: compound 0.1 mM
# Experimental: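 TESEC Mtb Alr E. coli, or the Alr+ wild-type control, in 384-well plates with Prestwick library compounds at 0.1 mM and 1% DMSO, across arabinose induction levels of 1E3 to 1E7 nM. Growth is read as OD600 after 10 h at 37 °C in triplicate biological replicates.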
# [1] = arabinose 1000 nM, raw OD600 reference: median of DMSO wells 0.294, cell-free background 0.041
# [2] = arabinose 10000 nM, raw OD600 reference: median of DMSO wells 0.264, cell-free background 0.041
# [3] = arabinose 100000 nM, raw OD600 reference: median of DMSO wells 0.201, cell-free background 0.041
# [4] = arabinose 1000000 nM, raw OD600 reference: median of DMSO wells 0.193, cell-free background 0.041
# [5] = arabinose 10000000 nM, raw OD600 reference: median of DMSO wells 0.146, cell-free background 0.041
SMILES,growth [1],growth [2],growth [3],growth [4],growth [5]
CN(C)C(=O)Oc1cccc([N+](C)(C)C)c1 [Neostigmine bromide],0.316 ± 0.0053,0.273 ± 0.0057,0.225 ± 0.033,0.19 ± 0.0043,0.168 ± 0.0075
CC(C)c1c(CN(C)C(C)Cc2ccccc2)n(C)n(-c2ccccc2)c1=O (stereo not given) [Famprofazone],0.279 ± 0.013,0.27 ± 0.014,0.154 ± 0.0078,0.131 ± 0.0042,0.154 ± 0.0085
O=[N+]([O-])O[C@H]1CO[C@H]2[C@@H]1OC[C@H]2O[N+](=O)[O-] [Isosorbide dinitrate],0.32 ± 0.014,0.263 ± 0.0089,0.217 ± 0.025,0.185 ± 0.0031,0.159 ± 0.0026
CC(CCc1ccccc1)NC(C)C(O)c1ccc(O)cc1 (stereo not given) [Nylidrin],0.297 ± 0.018,0.285 ± 0.013,0.167 ± 0.0039,0.16 ± 0.0093,0.144 ± 0.002
C(#CCN1CCCC1)CN1CCCC1 [Tremorine dihydrochloride],0.317 ± 0.011,0.27 ± 0.005,0.239 ± 0.013,0.194 ± 0.0086,0.162 ± 0.008
O=C(O)CCCc1ccc(N(CCCl)CCCl)cc1 [Chlorambucil],0.296 ± 0.0033,0.263 ± 0.0054,0.206 ± 0.0083,0.191 ± 0.0081,0.135 ± 0.0069
C[C@]12C/C(=C/O)C(=O)C[C@@H]1CC[C@@H]1[C@@H]2CC[C@@]2(C)[C@H]1CC[C@]2(C)O [Oxymetholone],0.293 ± 0.0078,0.241 ± 0.025,0.244 ± 0.014,0.101 ± 0.0039,0.177 ± 0.0058
CN1[C@@H]2CC[C@H]1C[C@@H](OC(=O)[C@H](CO)c1ccccc1)C2 [Hyoscyamine (L)],0.293 ± 0.024,0.272 ± 0.0055,0.23 ± 0.011,0.176 ± 0.005,0.158 ± 0.011
